Binding signal data for one sequence are collected here from publication PMC7862700, “An all-to-all approach to the identification of sequence-specific readers for epigenetic DNA modifications on cytosine”.

Common to all, as to assay: DAPPL (digital affinity profiling via proximity ligation, sequencing); 10 mM Tris-HCl pH 7.5, 50 mM NaCl, 1 mM DTT, 4% glycerol, room temperature, 30 min; GST-TFs on glutathione beads, 16-mer random dsDNA library, 0.1% formaldehyde crosslink after washing; high values mean tight binding
The target of one assay is T1, FEV (Homo sapiens, UniProt Q99581 1-238).
T1 sequence: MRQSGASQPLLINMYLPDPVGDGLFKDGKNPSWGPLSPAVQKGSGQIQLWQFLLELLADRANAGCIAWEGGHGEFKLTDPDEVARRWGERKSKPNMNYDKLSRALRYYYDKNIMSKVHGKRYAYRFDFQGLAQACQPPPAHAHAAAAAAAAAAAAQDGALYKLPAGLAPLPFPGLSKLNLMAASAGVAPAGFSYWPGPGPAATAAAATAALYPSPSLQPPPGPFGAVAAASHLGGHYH
The conditions noted are these: protein: recombinant; tags: N-terminal GST; dsDNA, one strand shown. Summed up: (§1)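 Binding signal is given per hexamer as its read frequency for a factor divided by its frequency in the tag-only sample. GST-fused human transcription factors were expressed in yeast, captured on glutathione beads, barcoded with DNA and pooled with that sample, then incubated with 200 nmole of a 16-mer random double-stranded DNA library in Tris/NaCl/DTT/glycerol buffer for 30 min at room temperature. The pools were then washed, crosslinked, proximity-ligated, amplified by PCR and sequenced on an Illumina NextSeq500.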

In a further assay the target is ETV5 (Homo sapiens, UniProt P41161 1-510). Particulars: protein: recombinant; tags: N-terminal GST; dsDNA, one strand shown. Summed up: as §1
For a further assay, the target named is HSF1 (Homo sapiens, UniProt Q00613 1-529). Particulars: protein: recombinant; tags: N-terminal GST; chain copies: 3; dsDNA, one strand shown. An outline of the steps: as §1
The next assay deals with T2, SPIC (Homo sapiens, UniProt Q8N5J4 1-248).
T2 sequence: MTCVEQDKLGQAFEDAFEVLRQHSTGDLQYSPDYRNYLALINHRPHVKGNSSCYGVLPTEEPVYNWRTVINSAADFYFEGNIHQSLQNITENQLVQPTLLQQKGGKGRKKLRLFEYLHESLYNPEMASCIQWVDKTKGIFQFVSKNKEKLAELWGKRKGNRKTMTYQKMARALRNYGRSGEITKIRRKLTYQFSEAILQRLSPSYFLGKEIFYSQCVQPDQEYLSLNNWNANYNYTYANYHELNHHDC
The conditions noted are these: protein: recombinant; tags: N-terminal GST; dsDNA, one strand shown. An outline of the steps: as §1

In the next assay the target is ELF4 (Homo sapiens, UniProt Q99607 1-663). Particulars: protein: recombinant; tags: N-terminal GST; dsDNA, one strand shown. Summed up: as §1
For the next assay, the target named is T3, ELK4 (Homo sapiens, UniProt P28324-2 1-405).
T3 sequence: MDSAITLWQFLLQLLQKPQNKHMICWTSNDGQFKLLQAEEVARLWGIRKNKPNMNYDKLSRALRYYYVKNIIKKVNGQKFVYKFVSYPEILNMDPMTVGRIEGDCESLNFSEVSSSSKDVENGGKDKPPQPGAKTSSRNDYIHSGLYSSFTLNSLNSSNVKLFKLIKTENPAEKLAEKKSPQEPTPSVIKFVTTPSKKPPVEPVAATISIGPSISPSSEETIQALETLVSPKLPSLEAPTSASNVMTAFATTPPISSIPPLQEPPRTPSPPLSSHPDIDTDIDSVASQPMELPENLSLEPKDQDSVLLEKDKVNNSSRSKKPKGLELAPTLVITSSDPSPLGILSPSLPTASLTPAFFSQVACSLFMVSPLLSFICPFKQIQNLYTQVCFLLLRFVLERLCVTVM
The conditions noted are these: protein: recombinant; tags: N-terminal GST; dsDNA, one strand shown. An outline of the steps: as §1

For a further assay, the target named is T4, ETV2 (Homo sapiens, UniProt O00321 1-342).
T4 sequence: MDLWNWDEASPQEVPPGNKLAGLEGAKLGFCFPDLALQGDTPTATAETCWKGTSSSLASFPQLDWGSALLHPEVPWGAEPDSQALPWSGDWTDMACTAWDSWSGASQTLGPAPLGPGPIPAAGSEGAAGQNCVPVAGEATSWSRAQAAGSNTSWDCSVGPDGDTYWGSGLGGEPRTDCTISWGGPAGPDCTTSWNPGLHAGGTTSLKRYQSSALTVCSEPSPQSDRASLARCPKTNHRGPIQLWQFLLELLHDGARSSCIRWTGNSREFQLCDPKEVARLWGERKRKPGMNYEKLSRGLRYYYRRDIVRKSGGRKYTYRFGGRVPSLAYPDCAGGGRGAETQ
Particulars: protein: recombinant; tags: N-terminal GST; dsDNA, one strand shown. An outline of the steps:
as §1

A further assay has as its target T5, ELF3 (Homo sapiens, UniProt P78545 1-371).
T5 sequence: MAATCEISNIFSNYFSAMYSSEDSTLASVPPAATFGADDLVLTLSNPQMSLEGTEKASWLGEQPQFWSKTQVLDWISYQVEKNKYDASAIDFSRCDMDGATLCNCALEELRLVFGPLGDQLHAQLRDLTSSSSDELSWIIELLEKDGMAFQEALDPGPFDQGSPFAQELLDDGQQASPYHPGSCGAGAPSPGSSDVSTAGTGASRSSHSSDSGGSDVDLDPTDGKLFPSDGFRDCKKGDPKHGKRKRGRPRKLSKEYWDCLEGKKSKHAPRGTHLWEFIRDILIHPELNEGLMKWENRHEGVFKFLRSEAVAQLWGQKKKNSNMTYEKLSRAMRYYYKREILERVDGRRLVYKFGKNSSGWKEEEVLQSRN
The conditions noted are these: protein: recombinant; tags: N-terminal GST; dsDNA, one strand shown. Summed up:
as §1

The next assay deals with CRX (Homo sapiens, UniProt O43186 1-299). The conditions noted are these: protein: recombinant; tags: N-terminal GST; dsDNA, one strand shown. An outline of the steps: as §1
In a further assay the target is ETV1 (Homo sapiens, UniProt P50549 1-477). The conditions noted are these: protein: recombinant; tags: N-terminal GST; dsDNA, one strand shown. Summed up:
as §1

A further assay deals with T6, ERF (Homo sapiens, UniProt P50548 1-548).
T6 sequence: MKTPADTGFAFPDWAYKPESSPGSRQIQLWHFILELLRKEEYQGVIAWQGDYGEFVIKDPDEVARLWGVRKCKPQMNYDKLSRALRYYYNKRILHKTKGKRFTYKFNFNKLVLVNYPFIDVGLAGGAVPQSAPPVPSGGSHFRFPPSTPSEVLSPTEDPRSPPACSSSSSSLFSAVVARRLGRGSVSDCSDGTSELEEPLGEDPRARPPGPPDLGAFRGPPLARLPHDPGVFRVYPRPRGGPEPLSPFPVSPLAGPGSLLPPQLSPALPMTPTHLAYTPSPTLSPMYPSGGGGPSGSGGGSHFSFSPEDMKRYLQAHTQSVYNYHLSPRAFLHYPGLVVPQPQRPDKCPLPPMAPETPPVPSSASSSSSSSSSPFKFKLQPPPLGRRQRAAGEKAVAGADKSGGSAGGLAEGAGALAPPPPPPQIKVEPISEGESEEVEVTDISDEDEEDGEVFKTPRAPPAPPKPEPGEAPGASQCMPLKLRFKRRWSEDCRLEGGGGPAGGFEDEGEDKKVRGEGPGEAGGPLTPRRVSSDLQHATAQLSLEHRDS
The conditions noted are these: protein: recombinant; tags: N-terminal GST; dsDNA, one strand shown. Summed up: as §1

Another assay addresses T7, ETV3L (Homo sapiens, UniProt Q6ZN32 1-361).
T7 sequence: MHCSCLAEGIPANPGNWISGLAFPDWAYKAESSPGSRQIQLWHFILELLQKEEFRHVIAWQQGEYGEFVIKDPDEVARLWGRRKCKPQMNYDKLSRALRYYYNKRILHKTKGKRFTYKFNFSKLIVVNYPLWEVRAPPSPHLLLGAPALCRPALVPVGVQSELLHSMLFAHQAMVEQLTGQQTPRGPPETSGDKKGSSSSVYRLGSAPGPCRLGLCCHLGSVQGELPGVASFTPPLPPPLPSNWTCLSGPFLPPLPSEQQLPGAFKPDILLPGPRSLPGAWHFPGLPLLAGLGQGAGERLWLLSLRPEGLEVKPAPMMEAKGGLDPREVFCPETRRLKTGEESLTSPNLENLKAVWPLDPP
The conditions noted are these: protein: recombinant; tags: N-terminal GST; dsDNA, one strand shown. An outline of the steps: as §1

The target in a further assay is T8, ETS2 (Homo sapiens, UniProt P15036 1-469).
T8 sequence: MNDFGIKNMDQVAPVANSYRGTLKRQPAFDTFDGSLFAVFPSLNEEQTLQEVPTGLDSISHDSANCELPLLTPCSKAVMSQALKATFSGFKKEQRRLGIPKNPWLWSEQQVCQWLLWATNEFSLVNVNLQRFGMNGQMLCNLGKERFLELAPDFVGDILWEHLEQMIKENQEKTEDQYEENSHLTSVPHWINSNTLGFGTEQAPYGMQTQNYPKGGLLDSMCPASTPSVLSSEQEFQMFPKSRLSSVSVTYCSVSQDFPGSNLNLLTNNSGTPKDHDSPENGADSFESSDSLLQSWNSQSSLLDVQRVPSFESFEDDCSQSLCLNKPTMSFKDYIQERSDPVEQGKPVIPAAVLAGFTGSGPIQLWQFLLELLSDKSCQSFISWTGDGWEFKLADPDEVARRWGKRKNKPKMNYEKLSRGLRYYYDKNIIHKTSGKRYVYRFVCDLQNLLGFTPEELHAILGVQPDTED
Particulars: protein: recombinant; tags: N-terminal GST; dsDNA, one strand shown. Summed up: as §1

The next assay has as its target T9, SPDEF (Homo sapiens, UniProt O95238 1-335).
T9 sequence: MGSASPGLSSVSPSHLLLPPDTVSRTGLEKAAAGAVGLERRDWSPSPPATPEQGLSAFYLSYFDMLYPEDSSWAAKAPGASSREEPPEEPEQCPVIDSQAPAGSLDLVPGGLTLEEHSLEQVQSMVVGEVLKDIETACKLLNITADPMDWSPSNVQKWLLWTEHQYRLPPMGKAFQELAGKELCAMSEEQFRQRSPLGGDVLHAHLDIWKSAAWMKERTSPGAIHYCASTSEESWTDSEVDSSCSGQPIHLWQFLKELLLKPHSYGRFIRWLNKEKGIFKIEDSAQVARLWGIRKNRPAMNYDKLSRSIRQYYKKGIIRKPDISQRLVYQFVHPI
Particulars: protein: recombinant; tags: N-terminal GST; dsDNA, one strand shown. Summed up:
as §1

Another assay concerns the target T10, ETV7 (Homo sapiens, UniProt Q9Y603 1-341).
T10 sequence: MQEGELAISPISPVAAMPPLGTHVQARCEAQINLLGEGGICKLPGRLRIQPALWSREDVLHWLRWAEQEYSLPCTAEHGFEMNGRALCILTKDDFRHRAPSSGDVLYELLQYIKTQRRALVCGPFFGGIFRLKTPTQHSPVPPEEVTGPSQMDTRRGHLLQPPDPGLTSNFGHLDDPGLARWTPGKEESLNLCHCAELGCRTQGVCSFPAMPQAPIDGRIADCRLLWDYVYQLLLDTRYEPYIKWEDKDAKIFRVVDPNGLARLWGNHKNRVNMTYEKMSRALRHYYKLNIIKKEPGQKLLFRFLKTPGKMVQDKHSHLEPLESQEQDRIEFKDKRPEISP
Particulars: protein: recombinant; tags: N-terminal GST; dsDNA, one strand shown. An outline of the steps: as §1

The next assay has as its target T11, ELF5 (Homo sapiens, UniProt Q9UKW6-2 1-255).
T11 sequence: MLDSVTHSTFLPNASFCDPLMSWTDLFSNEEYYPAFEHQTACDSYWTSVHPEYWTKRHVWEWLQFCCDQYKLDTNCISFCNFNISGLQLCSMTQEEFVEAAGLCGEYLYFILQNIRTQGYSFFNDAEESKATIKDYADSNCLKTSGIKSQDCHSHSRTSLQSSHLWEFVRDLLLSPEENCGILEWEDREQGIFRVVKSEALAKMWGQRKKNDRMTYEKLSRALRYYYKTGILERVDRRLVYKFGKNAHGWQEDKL
Particulars: protein: recombinant; tags: N-terminal GST; dsDNA, one strand shown. An outline of the steps:
as §1

Another assay deals with T12, ETV3 (Homo sapiens, UniProt P41162-2 1-143).
T12 sequence: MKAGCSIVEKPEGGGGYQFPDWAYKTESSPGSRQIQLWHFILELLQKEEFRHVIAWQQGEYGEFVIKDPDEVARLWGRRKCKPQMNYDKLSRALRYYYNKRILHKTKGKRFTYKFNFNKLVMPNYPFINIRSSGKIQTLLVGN
Particulars: protein: recombinant; tags: N-terminal GST; dsDNA, one strand shown. An outline of the steps: as §1

Another assay addresses ETV6 (Homo sapiens, UniProt P41212 1-452). The conditions noted are these: protein: recombinant; tags: N-terminal GST; dsDNA, one strand shown. Summed up: as §1

ELF4, sequence (Q99607 whole entry): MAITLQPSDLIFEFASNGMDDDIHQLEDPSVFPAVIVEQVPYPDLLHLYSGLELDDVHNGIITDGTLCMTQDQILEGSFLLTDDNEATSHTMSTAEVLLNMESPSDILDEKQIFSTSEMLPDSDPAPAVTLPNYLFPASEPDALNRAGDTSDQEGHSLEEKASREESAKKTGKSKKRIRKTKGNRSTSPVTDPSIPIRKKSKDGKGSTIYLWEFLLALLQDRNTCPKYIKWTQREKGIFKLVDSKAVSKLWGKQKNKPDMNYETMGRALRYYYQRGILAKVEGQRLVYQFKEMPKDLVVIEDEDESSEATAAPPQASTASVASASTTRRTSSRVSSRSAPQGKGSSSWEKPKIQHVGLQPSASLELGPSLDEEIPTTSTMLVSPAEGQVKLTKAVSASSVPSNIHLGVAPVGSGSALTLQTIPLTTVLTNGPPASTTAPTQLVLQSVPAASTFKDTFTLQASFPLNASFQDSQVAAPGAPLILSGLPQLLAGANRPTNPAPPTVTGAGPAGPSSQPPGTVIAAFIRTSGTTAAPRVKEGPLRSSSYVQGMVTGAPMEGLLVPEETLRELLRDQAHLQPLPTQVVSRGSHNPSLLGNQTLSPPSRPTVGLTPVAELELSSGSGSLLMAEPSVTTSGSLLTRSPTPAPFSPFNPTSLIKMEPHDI
ETV5, sequence (P41161 whole entry): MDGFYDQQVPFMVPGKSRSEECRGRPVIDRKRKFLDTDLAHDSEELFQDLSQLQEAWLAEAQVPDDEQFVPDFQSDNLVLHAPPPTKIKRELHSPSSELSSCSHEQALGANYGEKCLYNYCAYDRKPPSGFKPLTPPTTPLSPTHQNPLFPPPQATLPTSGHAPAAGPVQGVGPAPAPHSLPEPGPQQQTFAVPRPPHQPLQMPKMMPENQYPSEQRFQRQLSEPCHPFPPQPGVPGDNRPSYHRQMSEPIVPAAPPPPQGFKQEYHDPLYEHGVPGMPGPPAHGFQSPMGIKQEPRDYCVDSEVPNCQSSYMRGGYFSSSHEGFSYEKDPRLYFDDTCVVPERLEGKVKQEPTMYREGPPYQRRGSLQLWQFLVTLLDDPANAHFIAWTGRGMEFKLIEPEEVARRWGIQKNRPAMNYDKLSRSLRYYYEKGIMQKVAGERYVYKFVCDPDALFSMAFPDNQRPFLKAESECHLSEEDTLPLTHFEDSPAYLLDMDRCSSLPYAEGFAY
CRX, sequence (O43186 whole entry): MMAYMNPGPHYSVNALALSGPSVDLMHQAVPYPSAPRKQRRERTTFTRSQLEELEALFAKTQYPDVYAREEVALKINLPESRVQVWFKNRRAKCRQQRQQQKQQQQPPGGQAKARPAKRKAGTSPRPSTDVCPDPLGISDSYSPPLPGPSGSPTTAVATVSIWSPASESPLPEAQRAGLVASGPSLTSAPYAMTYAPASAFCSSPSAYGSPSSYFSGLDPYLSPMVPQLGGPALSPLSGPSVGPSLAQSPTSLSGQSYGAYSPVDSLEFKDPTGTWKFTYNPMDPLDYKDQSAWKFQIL
HSF1, sequence (Q00613 whole entry): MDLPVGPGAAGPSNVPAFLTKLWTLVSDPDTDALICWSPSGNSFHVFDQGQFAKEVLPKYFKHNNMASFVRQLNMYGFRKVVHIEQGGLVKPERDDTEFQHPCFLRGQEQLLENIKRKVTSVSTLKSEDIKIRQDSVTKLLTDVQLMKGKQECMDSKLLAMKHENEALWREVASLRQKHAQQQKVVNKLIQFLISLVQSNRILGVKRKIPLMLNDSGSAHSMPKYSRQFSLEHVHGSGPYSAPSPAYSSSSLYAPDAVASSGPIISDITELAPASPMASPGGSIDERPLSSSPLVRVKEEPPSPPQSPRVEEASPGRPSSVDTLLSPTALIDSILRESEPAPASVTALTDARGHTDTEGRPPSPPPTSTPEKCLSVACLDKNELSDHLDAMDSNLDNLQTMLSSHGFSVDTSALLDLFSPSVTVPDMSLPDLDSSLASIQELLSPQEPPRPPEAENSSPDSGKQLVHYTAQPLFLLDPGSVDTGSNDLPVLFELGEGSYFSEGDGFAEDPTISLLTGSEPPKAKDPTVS
ETV6, sequence (P41212 whole entry): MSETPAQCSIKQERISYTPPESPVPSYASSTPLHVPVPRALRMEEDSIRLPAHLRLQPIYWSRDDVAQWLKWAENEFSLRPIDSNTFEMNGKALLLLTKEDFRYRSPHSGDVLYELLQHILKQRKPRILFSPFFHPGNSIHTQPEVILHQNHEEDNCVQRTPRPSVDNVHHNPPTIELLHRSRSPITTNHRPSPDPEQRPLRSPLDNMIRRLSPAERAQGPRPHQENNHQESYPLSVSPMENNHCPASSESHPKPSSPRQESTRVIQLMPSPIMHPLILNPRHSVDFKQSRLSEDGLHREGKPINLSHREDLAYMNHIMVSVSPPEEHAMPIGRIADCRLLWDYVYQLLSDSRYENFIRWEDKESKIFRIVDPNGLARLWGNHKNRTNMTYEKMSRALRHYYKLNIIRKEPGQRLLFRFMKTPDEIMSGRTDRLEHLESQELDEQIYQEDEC
ETV1, sequence (P50549 whole entry): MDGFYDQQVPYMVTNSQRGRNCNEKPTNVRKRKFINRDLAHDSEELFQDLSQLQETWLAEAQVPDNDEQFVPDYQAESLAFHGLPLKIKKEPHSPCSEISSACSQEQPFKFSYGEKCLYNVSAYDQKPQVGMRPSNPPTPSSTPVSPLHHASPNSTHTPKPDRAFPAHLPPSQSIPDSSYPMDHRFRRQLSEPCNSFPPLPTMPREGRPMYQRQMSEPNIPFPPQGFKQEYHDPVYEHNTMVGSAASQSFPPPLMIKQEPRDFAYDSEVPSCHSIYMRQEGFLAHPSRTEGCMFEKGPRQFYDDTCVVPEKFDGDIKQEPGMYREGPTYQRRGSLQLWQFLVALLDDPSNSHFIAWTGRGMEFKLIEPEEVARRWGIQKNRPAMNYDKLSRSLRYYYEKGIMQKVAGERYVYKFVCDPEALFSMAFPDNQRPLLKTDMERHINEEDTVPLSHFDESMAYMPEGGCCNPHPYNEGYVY

TCCAAG: the binding signal in the assay with FEV is 1.03 fold enrichment (6-mer frequency, TF over GST control); in the assay with ETV5 it was 1.07 fold enrichment (6-mer frequency, TF over GST control); in the assay with HSF1, 1.23 fold enrichment (6-mer frequency, TF over GST control); in the assay with SPIC, 1.11 fold enrichment (6-mer frequency, TF over GST control); with ELF4, 1.07 fold enrichment (6-mer frequency, TF over GST control); in the assay with ELK4 it was 1.04 fold enrichment (6-mer frequency, TF over GST control). Further, the binding signal in the assay with ETV2 is 1.19 fold enrichment (6-mer frequency, TF over GST control); with ELF3, 1.11 fold enrichment (6-mer frequency, TF over GST control); in the assay with CRX, 1.2 fold enrichment (6-mer frequency, TF over GST control); with ETV1 it was 1.13 fold enrichment (6-mer frequency, TF over GST control); with ERF it was 1.03 fold enrichment (6-mer frequency, TF over GST control); with ETV3L, 1.06 fold enrichment (6-mer frequency, TF over GST control). The binding signal was 1.13 fold enrichment (6-mer frequency, TF over GST control) with ETS2; 1.17 fold enrichment (6-mer frequency, TF over GST control) with SPDEF; 1.07 fold enrichment (6-mer frequency, TF over GST control) in the assay with ETV7; 1.07 fold enrichment (6-mer frequency, TF over GST control) in the assay with ELF5; 1.06 fold enrichment (6-mer frequency, TF over GST control) with ETV3; 1.03 fold enrichment (6-mer frequency, TF over GST control) with ETV6.
